# Reference: PubChem BioAssay
# Values without a mark were called inactive. Calls of active or inactive are those of the source.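 How the source made its calls, unless noted: active means fluorescence slope after compound addition differing from the mean of all screened samples at 99.7% confidence, in either direction; inactive means the rest.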
# Molecular target: Voltage-gated potassium channel subunit beta-2 (Rattus norvegicus) (UniProt P62483)
# Assay: KvBeta positive modulators, primary screen, biochemical, NADPH fluorescence (AID 623;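 active means NADPH fluorescence slope more negative than the mean of all samples by about 3 SD, 99.7% confidence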;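 further: fluorescence intensity change per second fitted from 20 to 320 s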)
# Details: Recombinant KvBeta, NADPH fluorescence decrease slope, 10 min; at 10 µM; active compounds read low
# Sequence of Voltage-gated potassium channel subunit beta-2 (Rattus norvegicus) (P62483 whole entry, looked up): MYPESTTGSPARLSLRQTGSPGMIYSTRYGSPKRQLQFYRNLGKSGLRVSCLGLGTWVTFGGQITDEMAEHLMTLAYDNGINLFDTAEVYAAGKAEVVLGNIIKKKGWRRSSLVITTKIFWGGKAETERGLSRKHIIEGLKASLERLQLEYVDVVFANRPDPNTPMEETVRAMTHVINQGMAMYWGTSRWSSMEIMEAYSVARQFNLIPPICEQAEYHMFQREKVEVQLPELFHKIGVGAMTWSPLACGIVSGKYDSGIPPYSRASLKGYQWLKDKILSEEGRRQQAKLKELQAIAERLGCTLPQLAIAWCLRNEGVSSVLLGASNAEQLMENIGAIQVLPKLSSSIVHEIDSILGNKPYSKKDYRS
row,SMILES,NADPH fluorescence slope
1,Cc1ccc(C(=O)NC(Cc2c[nH]c3ccccc23)C(=O)O)o1 (stereo not given),5.1e-05
2,N/C(=N/O)c1nc(N2CCCC2)nc(N(c2ccccc2)c2ccccc2)n1,-3.2e-05
3,COC(=O)c1nnn(-c2ccccc2)c1N,-2.7e-05
4,CCOC(=O)c1cc2c(=O)n3cccc(C)c3nc2n(CC2CCCO2)c1=NC(C)=O (stereo not given),-2.5e-05
5,CCOC(=O)Nc1cc(OC)c(OC)cc1Cc1nccc2cc(OC)c(OC)cc12,4.5e-06
6,CCN(CC)S(=O)(=O)c1ccc(Br)c(OC)c1,-5.2e-05
7,CCOc1ccc2nc(SCc3ccc(C(=O)OC)o3)[nH]c2c1,2e-06
8,Nc1nc2n(n1)C(c1cccc(Br)c1)CC(c1ccc(F)cc1)N2 (stereo not given),7.7e-06
9,CCc1[nH]nc2c1C1(CCN(C(=O)OCc3ccccc3)CC1)C(C#N)=C(N)O2,-4.5e-05
10,Cc1cc(=O)n2nc(-c3ccccc3)sc2n1,-9.5e-06
11,CC(=O)OCCNc1cc(N2CCN(C)CC2)c2noc3c2c1C(=O)c1ccccc1-3,-2.8e-05
12,N#Cc1c(NCc2ccccc2)ccnc1NCc1cccnc1,-6.2e-05
13,CCCCc1c(O)nc(N2CCN(Cc3ccccc3)CC2)[nH]c1=O,-4.3e-05
14,N#CC1=C(N)N(c2ccc(Oc3ccccc3)cc2)C(=O)C1,-5.5e-05
15,CCc1ccccc1NC(=O)CCc1nc(-c2ccc(C)cc2)no1,1.2e-05
16,c1ccc(OCCCn2nnc(-c3cccnc3)n2)cc1,4.3e-06
17,COc1ccc(Cl)cc1N1CC(c2nc3ccccc3[nH]2)CC1=O (stereo not given),6.8e-06
18,CC1(C)NC(=O)N(CC(O)COc2cccc(F)c2)C1=O (stereo not given),-2.3e-05
19,Cc1c(C(=O)OCc2ccccc2)[nH]c2c1C(=O)CC(c1ccco1)C2 (stereo not given),-1.8e-05
20,CCOC(=O)c1sc(NC(=O)CSc2nnc(-c3ccc(OC)cc3)n2CCOC)nc1C,1.3e-05

row,SMILES,NADPH fluorescence slope
1,COc1ccc(Cn2nnnc2C(c2cccnc2)N2CCN(c3ccc(O)cc3)CC2)cc1 (stereo not given),-5.3e-05
2,CCOC(=O)Cn1c(CN(C)Cc2ccccc2)nc2c1c(=O)n(C)c(=O)n2C,-3.7e-05
3,CNC(=O)CSc1nnc(-c2ccc(S(=O)(=O)N3CCCC3)cc2)n1-c1cccc(C)c1C,-4.2e-05
4,O=C(COC(=O)CSc1nnc(-c2ccc(Cl)cc2)o1)NCc1ccc2c(c1)OCO2,-3.7e-05
5,CC(C)(C)n1ncc2c(=O)n(CC(=O)NCc3ccc(F)cc3)cnc21,-5.3e-05
6,CC1CCN(S(=O)(=O)c2cccc(C(=O)Nc3ccccn3)c2)CC1,-4.1e-05
7,CCOC(=O)c1cc2c(=O)n3ccccc3nc2n(CC2CCCO2)c1=NC(C)=O (stereo not given),-1.3e-05
8,CCOC(=O)c1[nH]c(C)c(C(=O)N2CCN(C(=O)c3ccco3)CC2)c1C,1.2e-05
9,CCN(CC)S(=O)(=O)c1ccc(NC(=O)Cn2cnc3ccccc3c2=O)cc1,-0.000135
10,CCOC(=O)c1c(C)[nH]c(C(=O)COC(=O)c2ccc(F)c(S(=O)(=O)N3CCOCC3)c2)c1C,-5.1e-05
11,O=C(CN1CCN(c2ncccn2)CC1)Nc1ccccc1-n1cccc1,-6.7e-06
12,CCOC(=O)Cn1c(=O)c(-c2ccccc2N)nc2ccccc21,-3.7e-05
13,CCCOc1ccc(NC2=CC(=O)CC(C)(C)C2)cc1,-4.9e-05
14,CCOC(=O)C1(CC)NC(c2cccc(F)c2)C2C(=O)N(CC)C(=O)C21 (stereo not given),-0.00018
15,CCC(C)NC(=O)CC1Oc2ccc(C)cc2NC1=O (stereo not given),-1.5e-05
16,O=C(NCC(=O)N(c1cnc2ccccc2c1)C(C(=O)NC1CCCC1)c1ccncc1)c1ccco1 (stereo not given),5.2e-05
17,O=C(Nc1cccc2ccccc12)N1CCN(c2ccccc2)CC1,-2.7e-05
18,CC(C)(C)Nc1nc(NC(C)(C)C)nc(-n2ccnc2)n1,1.8e-05
19,Nc1nnnn1NCc1cccc(OCc2ccccc2)c1,-2.7e-05
20,O=C(COC(=O)C1CC(=O)N(c2ccccc2)C1)c1ccccc1 (stereo not given),-2.9e-05

# Molecular target: Alpha-2C adrenergic receptor (Homo sapiens) (UniProt P18825)
# Sequence (P18825 whole entry, looked up): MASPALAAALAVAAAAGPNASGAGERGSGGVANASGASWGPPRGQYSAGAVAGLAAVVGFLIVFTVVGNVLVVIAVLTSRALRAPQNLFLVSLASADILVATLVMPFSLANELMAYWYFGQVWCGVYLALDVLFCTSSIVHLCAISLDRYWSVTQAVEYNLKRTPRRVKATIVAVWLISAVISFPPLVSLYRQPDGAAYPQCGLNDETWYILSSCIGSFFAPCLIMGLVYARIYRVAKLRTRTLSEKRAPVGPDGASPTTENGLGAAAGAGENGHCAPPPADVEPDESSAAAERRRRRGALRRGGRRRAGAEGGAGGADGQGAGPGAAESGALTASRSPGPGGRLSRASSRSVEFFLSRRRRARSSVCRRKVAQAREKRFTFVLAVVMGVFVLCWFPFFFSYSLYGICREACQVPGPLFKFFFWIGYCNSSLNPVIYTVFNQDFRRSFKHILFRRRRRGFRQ
# Assay: modulators of alpha2C/GIRK thallium flux, primary screen, cell-based, HEK293 alpha2C/GIRK1/2 (AID 624);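 further: slope of fluorescence ratio to pre-addition baseline per second over 15 to 24 s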
# Details: thallium flux BTC fluorescence, at 10 µM, actives lie on both sides
row,SMILES,slope
1,Cc1ccc(C(=O)NC(Cc2c[nH]c3ccccc23)C(=O)O)o1 (stereo not given),0.0112 (active)
2,N/C(=N/O)c1nc(N2CCCC2)nc(N(c2ccccc2)c2ccccc2)n1,0.00592
3,COC(=O)c1nnn(-c2ccccc2)c1N,0.00571
4,CCOC(=O)c1cc2c(=O)n3cccc(C)c3nc2n(CC2CCCO2)c1=NC(C)=O (stereo not given),0.00401
5,CCOC(=O)Nc1cc(OC)c(OC)cc1Cc1nccc2cc(OC)c(OC)cc12,0.00447
6,CCN(CC)S(=O)(=O)c1ccc(Br)c(OC)c1,0.00493
7,CCOc1ccc2nc(SCc3ccc(C(=O)OC)o3)[nH]c2c1,0.00497
8,Nc1nc2n(n1)C(c1cccc(Br)c1)CC(c1ccc(F)cc1)N2 (stereo not given),0.00861
9,CCc1[nH]nc2c1C1(CCN(C(=O)OCc3ccccc3)CC1)C(C#N)=C(N)O2,0.00458
10,Cc1cc(=O)n2nc(-c3ccccc3)sc2n1,0.00585
11,CC(=O)OCCNc1cc(N2CCN(C)CC2)c2noc3c2c1C(=O)c1ccccc1-3,0.00388
12,N#Cc1c(NCc2ccccc2)ccnc1NCc1cccnc1,0.00541
13,CCCCc1c(O)nc(N2CCN(Cc3ccccc3)CC2)[nH]c1=O,0.0053
14,N#CC1=C(N)N(c2ccc(Oc3ccccc3)cc2)C(=O)C1,0.00638
15,CCc1ccccc1NC(=O)CCc1nc(-c2ccc(C)cc2)no1,0.00374
16,c1ccc(OCCCn2nnc(-c3cccnc3)n2)cc1,0.0037
17,COc1ccc(Cl)cc1N1CC(c2nc3ccccc3[nH]2)CC1=O (stereo not given),0.00704
18,CC1(C)NC(=O)N(CC(O)COc2cccc(F)c2)C1=O (stereo not given),0.00622
19,Cc1c(C(=O)OCc2ccccc2)[nH]c2c1C(=O)CC(c1ccco1)C2 (stereo not given),0.00645
20,CCOC(=O)c1sc(NC(=O)CSc2nnc(-c3ccc(OC)cc3)n2CCOC)nc1C,0.00672

row,SMILES,slope
1,COc1ccc(Cn2nnnc2C(c2cccnc2)N2CCN(c3ccc(O)cc3)CC2)cc1 (stereo not given),0.00403
2,CCOC(=O)Cn1c(CN(C)Cc2ccccc2)nc2c1c(=O)n(C)c(=O)n2C,0.00521
3,CNC(=O)CSc1nnc(-c2ccc(S(=O)(=O)N3CCCC3)cc2)n1-c1cccc(C)c1C,0.00667
4,O=C(COC(=O)CSc1nnc(-c2ccc(Cl)cc2)o1)NCc1ccc2c(c1)OCO2,0.00607
5,CC(C)(C)n1ncc2c(=O)n(CC(=O)NCc3ccc(F)cc3)cnc21,0.00547
6,CC1CCN(S(=O)(=O)c2cccc(C(=O)Nc3ccccn3)c2)CC1,0.00478
7,CCOC(=O)c1cc2c(=O)n3ccccc3nc2n(CC2CCCO2)c1=NC(C)=O (stereo not given),0.00574
8,CCOC(=O)c1[nH]c(C)c(C(=O)N2CCN(C(=O)c3ccco3)CC2)c1C,0.00532
9,CCN(CC)S(=O)(=O)c1ccc(NC(=O)Cn2cnc3ccccc3c2=O)cc1,0.0039
10,CCOC(=O)c1c(C)[nH]c(C(=O)COC(=O)c2ccc(F)c(S(=O)(=O)N3CCOCC3)c2)c1C,0.00426
11,O=C(CN1CCN(c2ncccn2)CC1)Nc1ccccc1-n1cccc1,0.006
12,CCOC(=O)Cn1c(=O)c(-c2ccccc2N)nc2ccccc21,0.00661
13,CCCOc1ccc(NC2=CC(=O)CC(C)(C)C2)cc1,0.00457
14,CCOC(=O)C1(CC)NC(c2cccc(F)c2)C2C(=O)N(CC)C(=O)C21 (stereo not given),0.00451
15,CCC(C)NC(=O)CC1Oc2ccc(C)cc2NC1=O (stereo not given),0.00629
16,O=C(NCC(=O)N(c1cnc2ccccc2c1)C(C(=O)NC1CCCC1)c1ccncc1)c1ccco1 (stereo not given),0.00551
17,O=C(Nc1cccc2ccccc12)N1CCN(c2ccccc2)CC1,0.00612
18,CC(C)(C)Nc1nc(NC(C)(C)C)nc(-n2ccnc2)n1,0.00537
19,Nc1nnnn1NCc1cccc(OCc2ccccc2)c1,0.00425
20,O=C(COC(=O)C1CC(=O)N(c2ccccc2)C1)c1ccccc1 (stereo not given),0.00601
